Screens (PubChem BioAssay)
Shown are actives, neighbours in structure and some others; about 5.7% of the full set was active somewhere.
DAX1 inh-1 = DAX1 (NR0B1) inhibitors on StAR promoter, primary screen, cell-based, luminescence, SF-1 (NR5A1), full-length DAX-1; HEK293T StAR-luciferase reporter, SF-1/DAX-1 repression relief; inhibition, % at 6.8 µM; 370,000 tested, 1.1% active; AID 652010, 2013;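 active = inhibition above the mean over all tested compounds plus 3 SD, cut at about 3.6% in these data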;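 note: higher inhibition means more luminescence from relief of DAX-1 repression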
hcDAF-12 act = H. contortus DAF-12 nuclear receptor activators, primary screen, cell-based, luminescence, HEK293, lit1-tk-luc reporter; HEK293 hcDAF-12 lit1-tk-luc reporter; 0% DMSO, 100% Δ7-dafachronic acid; activation, % at 6.8 µM; 370,000 tested, 1.4% active;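 active = activation above the mean of all tested compounds plus 3 SD, cut at about 5.5% in these data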
AHR act = AHR activators, primary screen, cell-based, luminescence, luciferase reporter, human. Aryl hydrocarbon receptor (Homo sapiens), P35869. AHR-responsive luciferase reporter cells. activation, % at 5 µM. 320,000 tested, 2.5% active; in the data active = activation above about 47%
DAX1 inh-2 = DAX1 (NR0B1) inhibitors, primary screen, cell-based, HEK293, Gal4-DAX1, luciferase luminescence. inhibition, % at 6.75 µM. 340,000 tested, 0.99% active. HEK293 Gal4-DAX1 luciferase reporter;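 active = inhibition above the mean over all tested compounds plus 3 SD, cut at about 4.2% in these data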;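 note: inhibition shows as a rise in luminescence from relieved DAX1 repression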
hgDAF-12 ag = H. glycines DAF-12 receptor agonists, primary screen, cell-based, luminescence, HEK293, GAL4 fusion, UAS-luciferase; activation, % at 6.8 µM; HEK293 GAL4-hgDAF12 UAS-luciferase reporter, agonist luminescence; normalized to butyrate control; AID 687014, 2013; Nuclear hormone receptor DAF-12 (Heterodera glycines), GAL4 fusion; 370,000 tested, 1.8% active;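 active = activation above a cutoff set at the mean of all screened compounds plus 3 SD, cut at about 10% in these data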
ssDAF12 agonist = S. stercoralis DAF-12 nuclear receptor activators, primary screen, cell-based, luminescence, HEK293, GRIP1 co-expression, lit1-tk-luc; Nuclear hormone receptor DAF-12 (Strongyloides stercoralis); HEK293 ssDAF-12/GRIP1 lit1-tk-luc reporter; % of 3 µM dafachronic acid response; 370,000 tested, 1% active; activation, % at 6.8 µM;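 active = activation above the mean over all tested compounds plus 3 SD, cut at about 0.9% in these data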
Numbers stand for hits; i = inactive; nt = no result shown.

SMILES	DAX1 inh-1	hcDAF-12 act	AHR act	DAX1 inh-2	hgDAF-12 ag	ssDAF12 agonist
O=C(N/N=C/c1cccnc1)c1cc(-c2cccs2)nc2ccccc12	i	i	76	i	i	i
CC1(C)CC(=O)C2=C(C1)Nc1cc(Cl)ccc1S2	i	i	53	i	i	i
C/C(=N/NC(=O)CCCOc1ccc(Cl)cc1Cl)c1ccc(C)o1	i	i	i	i	i	1.1
COc1cc(/C=C(/C(=O)c2cccs2)c2nc3ccccc3[nH]2)ccc1O	i	i	57	i	11	i
Nn1c(SCc2ccccc2F)nnc1-c1ccccn1	i	i	i	nt	i	i
CCn1ncc(C(=O)Nc2ccc(F)cc2)c1C	i	i	60	i	i	1.7
O=C(O)c1nnsc1-c1csnn1	i	i	nt	i	i	i
CCCCCCCCCCCCN1CCSCCS1(=O)=O	i	i	nt	nt	i	i
CCOC(=O)c1nn(-c2ccc(F)cc2)c(=O)cc1OCC(=O)N1CCN(c2ccccc2)CC1	i	i	i	i	i	i
Cc1ccc(Cc2c(-c3cccc(Cl)c3)nc3ccc(Br)cn23)cc1	i	i	nt	nt	11	i
O=C(/C=C/c1ccc2c(c1)OCO2)Nc1nncs1	i	i	88.7	nt	i	i
CCN(C(=O)COC(=O)c1ccc(=O)n(Cc2ccccc2)n1)C1CCS(=O)(=O)C1 (stereo unspecified)	i	i	nt	i	i	i
Cc1cccnc1NC(=O)C1CCCN1S(=O)(=O)c1ccc(Cl)cc1 (stereo unspecified)	i	i	i	i	i	i
O=C(NCc1ccccn1)Nc1ccc(Cl)cc1Cl	i	i	i	i	i	i
CCOc1ccccc1Nc1cc(C)nc2ccccc12	i	i	nt	i	i	i
CC(Oc1ccccc1)C(=O)NC1=NCCS1 (stereo unspecified)	4.0	i	i	i	i	i
Nc1c(C(=O)Nc2ccc(Cl)c(C(=O)O)c2)sc2nc3c(cc12)CCCC3	i	i	i	i	i	i
CSc1nc(-c2ccccc2)nc(N2CCOCC2)c1C(C)=O	i	i	69	i	i	i
O=C(CCn1nnc2ccccc21)N1CCN(c2ccc(F)cc2)CC1	i	i	nt	nt	i	i
CCN(CC)CCn1c(C)nc2ccccc21	i	i	i	4.3	i	i
O=C(Nc1ccccc1)OCCOc1ccccc1	i	i	i	i	11.8	i
CCN(CC(=O)Nc1ccccc1C(F)(F)F)C(=O)c1oc2c(Cl)cccc2c1C	i	i	i	i	i	i
O=C1Nc2ccccc2/C1=C/c1ccccc1Cl	i	i	58.6	i	i	i
CCCc1c(C(=O)N/N=C(\C)c2cccnc2)nnn1-c1nonc1N	i	i	nt	i	i	i
COc1cc(NC(=O)c2ccnc(N)c2)cc(C(=O)Nc2cccc(C(F)(F)F)c2)c1	i	i	i	i	i	i
SMILES	DAX1 inh-1	hcDAF-12 act	AHR act	DAX1 inh-2	hgDAF-12 ag	ssDAF12 agonist
Cc1cccc(C)c1NC(=O)C(C)NCc1cccs1 (stereo unspecified)	i	i	nt	i	i	i
CCOc1ccc(S(=O)(=O)Nc2cccc(-c3ccc(N4CCCCCC4)nn3)c2)cc1	i	i	i	i	i	i
COc1cccc(NC(=O)c2ccccc2Br)c1	i	i	i	i	11.3	i
O=C(/C=C/c1ccco1)N1CCN(S(=O)(=O)c2cccs2)CC1	i	i	i	6.6	i	i
COc1ccc(OC)c(S(=O)(=O)CC(O)COc2ccccc2Cl)c1 (stereo unspecified)	i	i	i	i	i	i
COc1cccc(CNC(=O)c2ccc(C)c(NC3=NC4CS(=O)(=O)CC4S3)c2)c1 (stereo unspecified)	i	i	i	i	i	i
CCCCn1c(SCC(=O)NC2CC2)nnc1-c1ccncc1	i	i	i	i	i	i
